This is an account of results in PubChem BioAssay (EPA / NIEHS).

The structures appear in SMILES notation. Activity calls are given as the source filed them. How the source made its calls: active means hit-call score of the fitted dose curve at least 0.9, where 1 is the maximum; inactive means score below 0.9.

As a reminder, the AC50 is the concentration giving half of the maximal activity seen.

A short description of the assay: ATG_VDRE_CIS: Attagene CIS-FACTORIAL HepG2 Assay for human Vitamin D Receptor Element (VDRE) (AID 2282968). The following applies: HepG2 VDRE cis-reporter transcription, actives raise or lower the signal. As for the experimental part:
ATG_CIS is a cell-based, multiplexed-readout assay that uses HepG2, a human liver cell line, with measurements taken at 24 hours after chemical dosing in a 24-well plate.ATG_VDRE_CIS is one of 52 assay component(s) measured or calculated from the ATG_CIS assay. It is designed to make measurements of mRNA induction, a form of inducible reporter, as detected with fluorescence intensity signals by Reverse transcription polymerase chain reaction (RT-PCR) and Capillary electrophoresis technology.Data from the assay component ATG_VDRE_CIS was analyzed into 1 assay endpoint. This assay endpoint, ATG_VDRE_CIS, was analyzed with bidirectional fitting relative to DMSO as the negative control and baseline of activity. Using a type of inducible reporter, measures of mRNA for gain or loss-of-signal activity can be used to understand the reporter gene at the transcription factor-level as they relate to the gene VDR. Furthermore, this assay endpoint can be referred to as a primary readout, because this assay has produced multiple assay endpoints where this one serves a reporter gene function. To generalize the intended target to other relatable targets, this assay endpoint is annotated to the nuclear receptor intended target family, where the subfamily is non-steroidal.
Human liver HepG2 cells are transiently transfected with multiple reporter transcription units (MRTUs) in 6-well plates using FuGene 6 reagent (Roche; 3 ml FuGene/1 mg DNA). The MRTU constructs are regulated by a cis-regulating element (promoter). […] A major difference between the CIS and TRANS system is that in CIS activities of endogenous TFs are measured, whereas the TRANS assay evaluates changes in activities of exogenous, chimeric NR-Gal4 proteins. […] At the end of 24 hour incubation, total RNA was isolated using TriZol reagent (Invitrogen). The isolated RNA is then reverse-transcribed using oligo(dT) primer and Mo-MLV reverse transcriptase (Invitrogen) with DNAse I (Ambion) treatment for 30 min. The one-tenth of the produced cDNA was amplified by PCR using Taq DNA polymerase (Invitrogen) and two reporter sequence-specific primers. The PCR products were fluorescently labeled by primer extension with 6-arboxyfluorescein (6-FAM) 5'-labeled reporter sequence-specific primer (2 min at 95 C, 20 s at 68 C and 10 min at 72 C) and these products were digested with 5U of HpaI (New England Biolabs) for 2h at 37 C. The fragments were purified using Qiaquick PCR columns (Qiagen), analyzed on an ABI 3130xL genetic analyzer (Applied Biosystems) with peak positions identified by using a set of X-rhodamine (ROX)-labeled MapMarker1000 molecular weight standards (BioVentures). The raw capillary electrophoresis data was processed using Attagraph software (Attagene).
In the case of `CC[C@H](C)[C@H]1O[C@]2(C=C[C@@H]1C)C[C@@H]1C[C@@H](C/C=C(\C)[C@@H](O[C@H]3C[C@H](OC)[C@@H](O[C@H]4C[C@H](OC)[C@@H](NC)[C@H](C)O4)[C@H](C)O3)[C@@H](C)/C=C/C=C3\CO[C@@H]4[C@H](O)C(C)=C[C@@H](C(=O)O1)[C@]34O)O2`, the result was inactive.
Consider `CCOP(=O)(NC(C)C)Oc1ccc(SC)c(C)c1` (stereo not given), for which the AC50 was 8.8 µM (active).
Regarding `CCCSP(=O)(OCC)Oc1ccc(Br)cc1Cl` (stereo not given), the AC50 is 6.6 µM (active).
On the same count and under the same terms, under `CCc1cccc(C)c1N(C(=O)CCl)C(C)COC` (stereo not given) stands 9.18 µM (active).
Same read-out and setting: under `CCc1cccc(CC)c1N(COC)C(=O)CCl` stands 7.75 µM (active).
On to `N#CSCSC#N`, for which the compound was called inactive.
The same measure, in the same setting: the same measure for `CCCOCC(=Nc1ccc(Cl)cc1C(F)(F)F)n1ccnc1`: “inactive”.
With `CON=C(C(=O)OC)c1ccccc1CON=C(C)c1cccc(C(F)(F)F)c1`, the AC50 is 11.1 µM (active).
On the same count and under the same terms, under `CCC(CC)Nc1c([N+](=O)[O-])cc(C)c(C)c1[N+](=O)[O-]` stands 15.3 µM (active).
Take `COP(=O)(OC)OC(Br)C(Cl)(Cl)Br` (stereo not given): the outcome was inactive.
On the same count and under the same terms, under `CCCOc1nn(C(=O)NS(=O)(=O)c2ccccc2C(=O)OC)c(=O)n1C` stands “inactive”; under `CCCCOC(=O)[C@@H](C)Oc1ccc(Oc2ccc(C#N)cc2F)cc1`, “inactive”.
Regarding `CC1(C(=O)Nc2ccc(O)c(Cl)c2Cl)CCCCC1`, the AC50 is 10.8 µM (active).
`CCC(=NOC/C=C/Cl)C1=C(O)CC(C2CCOCC2)CC1=O` (stereo not given): the compound was called inactive.
Still for that read-out and setting: the same measure for `CC(=NC#N)N(C)Cc1ccc(Cl)nc1`: “inactive”.
Regarding `C#CCC1=C(C)C(OC(=O)C2C(C=C(C)C)C2(C)C)CC1=O` (stereo not given), the AC50 was 7.01 µM (active).
For `CSc1nnc(C(C)(C)C)c(=O)n1N`, the outcome was inactive.
Regarding `COc1cccc(C(=O)NN(C(=O)c2cc(C)cc(C)c2)C(C)(C)C)c1C`, the AC50 was 1.94 µM (active).
Turning to `COP(=O)(NC(C)=O)SC` (stereo not given), the call was inactive.
With `CCCCSP(=O)(SCCCC)SCCCC`, the AC50 was 12 µM (active).
On the same count and under the same terms, under `C#CC(C)(C)NC(=O)c1cc(Cl)cc(Cl)c1` stands 29.3 µM (active).
For the compound `Cc1ccn2nc(S(=O)(=O)Nc3c(F)cccc3F)nc2n1`, the result was inactive.
Regarding `CC(C1CC1)C(O)(Cn1cncn1)c1ccc(Cl)cc1` (stereo not given), the result was inactive.
`CCCCN(CC)c1c([N+](=O)[O-])cc(C(F)(F)F)cc1[N+](=O)[O-]`: the AC50 was 13.3 µM (active).
As to `Nc1c(Cl)cc([N+](=O)[O-])cc1Cl`, the call was inactive.
Regarding `CNC(=O)ON=C(SC)C(=O)N(C)C`, the compound was called inactive.
Turning to `Cc1cc(C2CC2)nc(Nc2ccccc2)n1`, the AC50 was 28.6 µM (active).
On the same count and under the same terms, the same measure for `Cc1nn(-c2cc(NS(C)(=O)=O)c(Cl)cc2Cl)c(=O)n1C(F)F`: 30.8 µM (active).
Consider `CC1=NNC(=O)N(/N=C/c2cccnc2)C1`, for which the call was inactive.
For the compound `CC(COc1ccc(Oc2ccccc2)cc1)Oc1ccccn1` (stereo not given), the AC50 is 16 µM (active).
`C[N+]1(C)CCCCC1`: the compound was called inactive.
Still for that read-out and setting: under `CCOC(=O)COc1cc(-c2nn(C)c(OC(F)F)c2Cl)c(F)cc1Cl` stands “inactive”; under `COc1cc(OC)nc(Sc2cccc(Cl)c2C(=O)O)n1`, “inactive”.
As for `C[Si](Cn1cncn1)(c1ccc(F)cc1)c1ccc(F)cc1`, the AC50 was 27.6 µM (active).
Consider `CC(C)N(C(=O)SCC(Cl)=C(Cl)Cl)C(C)C`, for which the AC50 was 29.1 µM (active).
Turning to `CNC(=O)ON=C(C)SC`, the outcome was inactive.
With `CNc1cnn(-c2cccc(C(F)(F)F)c2)c(=O)c1Cl`, the AC50 was 13.6 µM (active).
Same read-out and setting: under `COP(=O)(OC)C(O)C(Cl)(Cl)Cl` (stereo not given) stands 50 µM (active); under `FC(F)C(F)(F)OCC(Cn1cncn1)c1ccc(Cl)cc1Cl` (stereo not given), 37.3 µM (active).
Consider `CCOP(=O)(SC(C)CC)N1CCSC1=O` (stereo not given), for which the outcome was inactive.
